Key:
Test in all cases: PBM binding z-score (relative to random genomic background probes); higher = stronger binding; sequences stand for … in GC…GCGATTGACAGCGTAGAATGAAGG
[1] = system: RARb homodimer (NR concentration 270 nM)
In short: (§1)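 Custom Agilent 4×180K protein-binding microarrays carried double-stranded probes. Their 34-nt variable regions held direct-repeat seeds, single-nucleotide variants, half-site ablations and random human genomic background sequences. Arrays were incubated 1 h with ligand-free nuclear receptor dimers in PBS pH 7.4, 2% milk, 0.02% Triton X-100, 1 mM DTT, 0.2 mg/mL BSA and 0.4 mg/ml salmon testes DNA. Antibodies against each partner (one per run) detected binding, and scanned fluorescence was regression-normalized. Binding z-scores use random background probes as reference.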

[2] = system: RARg:RXRa (NR concentration 270 nM, RXRa partner concentration 90 nM)
In short: as §1

[3] = system: RARg homodimer (NR concentration 270 nM)
In short: as §1

[4] = system: RXRa DBDmut IVT, anti-RXR (DBD mutation: RXRa K156A/R161A, NR concentration 90 nM)
In short: as §1

[5] = system: RXRa homodimer (NR concentration 180 nM)
In short: as §1

[6] = system: THRa:RXRa (NR concentration 90 nM, RXRa partner concentration 90 nM)
In short: as §1

[7] = system: THRa homodimer (NR concentration 90 nM)
In short: as §1

[8] = system: VDR:RXRa (NR concentration 270 nM, RXRa partner concentration 90 nM)
In short: as §1

[9] = system: VDR homodimer (NR concentration 270 nM)
In short: as §1

## ACTATTAGTTGAGCCGAGGGCAACCGATAGGTTG
[1]
  PBM binding z-score: 1.35
[2]
  PBM binding z-score: 0.604
[3]
  PBM binding z-score: 0.752
[4]
  PBM binding z-score: 0.39
[5]
  PBM binding z-score: 0.52
[6]
  PBM binding z-score: 2.57
[7]
  PBM binding z-score: 0.523
[8]
  PBM binding z-score: 0.613
[9]
  PBM binding z-score: 0.692

## CATACAGGGTCAGCTAGGCCTGAGTAGGGACGGC
[1]
  PBM binding z-score: 2.93
[2]
  PBM binding z-score: 4.26
[3]
  PBM binding z-score: 4.49
[4]
  PBM binding z-score: 1.02
[5]
  PBM binding z-score: 4.15
[6]
  PBM binding z-score: 2.71
[7]
  PBM binding z-score: 0.977
[8]
  PBM binding z-score: 2.61
[9]
  PBM binding z-score: 0.628

## CCGACTGGGGCTAAGGTTACCATACTCAGTACGA
[1]
  PBM binding z-score: 1.12
[2]
  PBM binding z-score: 0.783
[3]
  PBM binding z-score: 0.678
[4]
  PBM binding z-score: 0.382
[5]
  PBM binding z-score: 0.902
[6]
  PBM binding z-score: 2.39
[7]
  PBM binding z-score: 1.68
[8]
  PBM binding z-score: 0.0865
[9]
  PBM binding z-score: 0.443

## TTACCAAGGTGAACGTCGTTGATCCCTCTGTAGA
[1]
  PBM binding z-score: 0.909
[2]
  PBM binding z-score: 0.602
[3]
  PBM binding z-score: 0.629
[4]
  PBM binding z-score: -0.298
[5]
  PBM binding z-score: 1.19
[6]
  PBM binding z-score: 2.32
[7]
  PBM binding z-score: 0.991
[8]
  PBM binding z-score: 0.322
[9]
  PBM binding z-score: -0.626

## GATACAGGATCAGCTAGAGGCCAGAGTATGGAAA
[1]
  PBM binding z-score: -0.0727
[2]
  PBM binding z-score: 1.16
[3]
  PBM binding z-score: 0.363
[4]
  PBM binding z-score: -0.823
[5]
  PBM binding z-score: 0.154
[6]
  PBM binding z-score: -0.0869
[7]
  PBM binding z-score: -1
[8]
  PBM binding z-score: -0.569
[9]
  PBM binding z-score: -0.773

## TCATATTGGTAAAGGTGAAAGTCGAACGATATGA
[1]
  PBM binding z-score: 1.33
[2]
  PBM binding z-score: 1.28
[3]
  PBM binding z-score: 0.994
[4]
  PBM binding z-score: 0.405
[5]
  PBM binding z-score: 1.79
[6]
  PBM binding z-score: 1.08
[7]
  PBM binding z-score: -0.164
[8]
  PBM binding z-score: 0.612
[9]
  PBM binding z-score: -0.179

## CCTTTCGGGTCACGAGGTTATAGCACGACGAGCG
[1]
  PBM binding z-score: 4.31
[2]
  PBM binding z-score: 6.29
[3]
  PBM binding z-score: 5.8
[4]
  PBM binding z-score: 2.08
[5]
  PBM binding z-score: 7.39
[6]
  PBM binding z-score: 4.52
[7]
  PBM binding z-score: 3.83
[8]
  PBM binding z-score: 5.31
[9]
  PBM binding z-score: 2.77

## CCTTACGGGTCATGAGGTTATAGCACGACGAGCG
[1]
  PBM binding z-score: 3.4
[2]
  PBM binding z-score: 5.79
[3]
  PBM binding z-score: 4.57
[4]
  PBM binding z-score: 1.85
[5]
  PBM binding z-score: 6.48
[6]
  PBM binding z-score: 3.62
[7]
  PBM binding z-score: 0.938
[8]
  PBM binding z-score: 4.92
[9]
  PBM binding z-score: 1.91

## CGAACTAGGTCAGCACAGGACAGTGAAGGATGAT
[1]
  PBM binding z-score: 2.69
[2]
  PBM binding z-score: 3.27
[3]
  PBM binding z-score: 4.34
[4]
  PBM binding z-score: 0.563
[5]
  PBM binding z-score: 1.68
[6]
  PBM binding z-score: 3.81
[7]
  PBM binding z-score: 0.48
[8]
  PBM binding z-score: 0.981
[9]
  PBM binding z-score: -0.111

## CGTCCAAGGTCGGCAGGTCAGTGAAAGCGACGTG
[1]
  PBM binding z-score: 3.1
[2]
  PBM binding z-score: 3.38
[3]
  PBM binding z-score: 3.66
[4]
  PBM binding z-score: 1.36
[5]
  PBM binding z-score: 2.08
[6]
  PBM binding z-score: 2.13
[7]
  PBM binding z-score: 0.0758
[8]
  PBM binding z-score: 1.28
[9]
  PBM binding z-score: 0.171

## TCTAGTTGGTCACGGTGGTCACACACGACGGGTA
[1]
  PBM binding z-score: 1.58
[2]
  PBM binding z-score: 1.53
[3]
  PBM binding z-score: 1.77
[4]
  PBM binding z-score: 0.312
[5]
  PBM binding z-score: 0.842
[6]
  PBM binding z-score: 0.234
[7]
  PBM binding z-score: 0.0512
[8]
  PBM binding z-score: 0.961
[9]
  PBM binding z-score: -0.372

## AGAACGAGGGCACGCTAAGTTGATAGCAGAGTAG
[1]
  PBM binding z-score: 1.19
[2]
  PBM binding z-score: 2.2
[3]
  PBM binding z-score: 2.4
[4]
  PBM binding z-score: 1.74
[5]
  PBM binding z-score: 1.49
[6]
  PBM binding z-score: 1.97
[7]
  PBM binding z-score: 0.0343
[8]
  PBM binding z-score: 1.65
[9]
  PBM binding z-score: 1.42

## GCTATCAGGCCATTTGGGTCACTCAATGACGGGC
[1]
  PBM binding z-score: 2.39
[2]
  PBM binding z-score: 1.19
[3]
  PBM binding z-score: 1.66
[4]
  PBM binding z-score: 0.754
[5]
  PBM binding z-score: 0.858
[6]
  PBM binding z-score: 2.55
[7]
  PBM binding z-score: 1.57
[8]
  PBM binding z-score: 1.38
[9]
  PBM binding z-score: 0.781

## CGTCCAAGGACAGCAGGTCAGTGAAAGCGACGTG
[1]
  PBM binding z-score: 2.36
[2]
  PBM binding z-score: 1.72
[3]
  PBM binding z-score: 2.06
[4]
  PBM binding z-score: 0.0474
[5]
  PBM binding z-score: 0.679
[6]
  PBM binding z-score: 2.46
[7]
  PBM binding z-score: 0.788
[8]
  PBM binding z-score: -0.0699
[9]
  PBM binding z-score: -0.264

## AGTCAAAGTTCACTAGTTAACGTAAGATTCAGCT
[1]
  PBM binding z-score: 3.6
[2]
  PBM binding z-score: 4.87
[3]
  PBM binding z-score: 5.57
[4]
  PBM binding z-score: 4.26
[5]
  PBM binding z-score: 3.7
[6]
  PBM binding z-score: 1.45
[7]
  PBM binding z-score: -0.514
[8]
  PBM binding z-score: 3.88
[9]
  PBM binding z-score: 4.04

## CACGAAAGGTCGTGCTCAGGTGAGTATACCAAAC
[1]
  PBM binding z-score: 2.88
[2]
  PBM binding z-score: 5.37
[3]
  PBM binding z-score: 4.66
[4]
  PBM binding z-score: 2.24
[5]
  PBM binding z-score: 5.36
[6]
  PBM binding z-score: 3.96
[7]
  PBM binding z-score: 1.18
[8]
  PBM binding z-score: 3.51
[9]
  PBM binding z-score: 1.46

## ACAGACAGGTGAGTTAAGGTAACTCAGCTGGACG
[1]
  PBM binding z-score: -0.0673
[2]
  PBM binding z-score: 0.439
[3]
  PBM binding z-score: 0.59
[4]
  PBM binding z-score: -0.352
[5]
  PBM binding z-score: 0.374
[6]
  PBM binding z-score: 4.35
[7]
  PBM binding z-score: 1.8
[8]
  PBM binding z-score: -0.161
[9]
  PBM binding z-score: -0.547

## TCGAGTAGGTTCGGGGCATTCAGAATGGCGTCGA
[1]
  PBM binding z-score: -0.0297
[2]
  PBM binding z-score: -0.387
[3]
  PBM binding z-score: -0.609
[4]
  PBM binding z-score: 0.913
[5]
  PBM binding z-score: -0.159
[6]
  PBM binding z-score: 0.428
[7]
  PBM binding z-score: -0.274
[8]
  PBM binding z-score: 0.124
[9]
  PBM binding z-score: 1.09

## GGAAAGAGGGCAAGTTGATAGCAGAGTTTGATGG
[1]
  PBM binding z-score: 2.23
[2]
  PBM binding z-score: 2.23
[3]
  PBM binding z-score: 3
[4]
  PBM binding z-score: 1.94
[5]
  PBM binding z-score: 1.43
[6]
  PBM binding z-score: 1.02
[7]
  PBM binding z-score: 0.275
[8]
  PBM binding z-score: 1.24
[9]
  PBM binding z-score: 1.93

## CCAGACAGGTGAGAAGGGAACTCAGCCTCGATTA
[1]
  PBM binding z-score: 0.237
[2]
  PBM binding z-score: -0.0873
[3]
  PBM binding z-score: 0.115
[4]
  PBM binding z-score: 0.063
[5]
  PBM binding z-score: 0.0773
[6]
  PBM binding z-score: 0.215
[7]
  PBM binding z-score: 0.0826
[8]
  PBM binding z-score: -0.443
[9]
  PBM binding z-score: -0.25

## ATACGTAGGTTAGCTGGGGTCATTCAGACTAGGC
[1]
  PBM binding z-score: 3.71
[2]
  PBM binding z-score: 4.03
[3]
  PBM binding z-score: 3.01
[4]
  PBM binding z-score: 1.65
[5]
  PBM binding z-score: 5.42
[6]
  PBM binding z-score: 4.9
[7]
  PBM binding z-score: 2.74
[8]
  PBM binding z-score: 6.12
[9]
  PBM binding z-score: 4.13

## TCACACAGGTGAAGGTAACTCAGGTACGCAGTCG
[1]
  PBM binding z-score: 0.561
[2]
  PBM binding z-score: 0.746
[3]
  PBM binding z-score: 0.701
[4]
  PBM binding z-score: 0.879
[5]
  PBM binding z-score: 1.18
[6]
  PBM binding z-score: 1.4
[7]
  PBM binding z-score: 0.16
[8]
  PBM binding z-score: 0.751
[9]
  PBM binding z-score: 0.257

## GATACAGGGTAAGCTAGAGGCCAGAGTATGGAAA
[1]
  PBM binding z-score: 0.413
[2]
  PBM binding z-score: 0.988
[3]
  PBM binding z-score: 0.547
[4]
  PBM binding z-score: -0.967
[5]
  PBM binding z-score: 0.303
[6]
  PBM binding z-score: 0.219
[7]
  PBM binding z-score: -0.653
[8]
  PBM binding z-score: -0.409
[9]
  PBM binding z-score: -0.382

## TCTAGTTGGGCAAAGGTCACACACTCGAAATGCG
[1]
  PBM binding z-score: 5.01
[2]
  PBM binding z-score: 6.49
[3]
  PBM binding z-score: 5.87
[4]
  PBM binding z-score: 1.44
[5]
  PBM binding z-score: 7.41
[6]
  PBM binding z-score: 3.99
[7]
  PBM binding z-score: 1.54
[8]
  PBM binding z-score: 4.65
[9]
  PBM binding z-score: 2.26

## CAAACTAGGTCAAAGGTCAAAGGCGAGCCAACCA
[1]
  PBM binding z-score: 5.32
[2]
  PBM binding z-score: 9.06
[3]
  PBM binding z-score: 7.75
[4]
  PBM binding z-score: 3.02
[5]
  PBM binding z-score: 10.4
[6]
  PBM binding z-score: 4.91
[7]
  PBM binding z-score: 1.64
[8]
  PBM binding z-score: 6.82
[9]
  PBM binding z-score: 3

## CATACAGGGTCAGCTAGGCCCGAGTAGGGACGGC
[1]
  PBM binding z-score: 3.14
[2]
  PBM binding z-score: 4.41
[3]
  PBM binding z-score: 4.89
[4]
  PBM binding z-score: 1.18
[5]
  PBM binding z-score: 4.55
[6]
  PBM binding z-score: 3.14
[7]
  PBM binding z-score: 0.566
[8]
  PBM binding z-score: 2.63
[9]
  PBM binding z-score: 0.91

— the supplement of paper PMC6555819
